Assay outcomes (PubChem)
Mm-Cpn inhibitor – M. maripaludis TRiC chaperonin inhibition | purified Mm-Cpn ATPase, ADP Transcreener TR-FRET | Potency, µM (highest dose often 76.9 µM), inactives show top-dose activity, negative = inhibition, usual class: inhibitors | 330,000 tested, 0.031% active | AID 504842; further: potency means the concentration at half of the fitted maximal effect; on the % scale 0 is the no-effect control and ±100 the full control effect; nearly all actives have a fitted effect of over 80% in size
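ATP (10 uM final) was added to archaeal chaperonin (25 nM final) after 10 min exposure to test compound at 37°C; after 30 min further incubation, ADP was detected by competitive TR-FRET.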
CCT modulator – changes cytosolic chaperonin activity. purified chaperonin ATPase assay, HTRF ADP detection, 30 min. activity change, % (no concentration beside the values), hits read low. 360,000 tested, 0.3% active. AID 651819; in the data active means activity change below about -30%; further: on the % scale 0 is the no-effect control and ±100 the full control effect
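TRiC at 40 or 20 nM final (batch-dependent) in 30 mM Tris pH 7.4, 100 mM KCl, 5 mM MgCl2, 1 mM DTT, with compound at single 76 uM and 10 uM ATP, 30 min at 37 deg C. ADP detected by HTRF Transcreener, 665/615 ratio.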
RXFP1 antagonist – RXFP1 (human) relaxin receptor antagonism. HEK293-RXFP1, relaxin-stimulated cAMP HTRF, 30 min; stronger effect = lower value. AID 1259400. 350,000 tested, 0.59% active. activity change, negative = inhibition, % at 57.5 µM;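 active means activity change of -60% or lower, but not beyond a set lower limit; inconclusive means change between -60% and -40%, or beyond the set limit; inactive means change above -40%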; further: on the % scale 0 is the no-effect control and ±100 the full control effect
gsp agonist – agonists of gsp mutant (McCune-Albright syndrome) | gsp mutant cells, cAMP HTRF, 30 min | 340,000 tested, 0.13% active | Potency, µM (highest dose often 76.9 µM), for the others: at the top dose activation (cAMP increase), hits mostly activators | AID 624287; active means well fitted activation curve with a large enough effect; inconclusive means small, poorly fitted or top-dose-only effect, or another doubt; inactive means no such curve, though single readings can be large or run the other way; cell line not stated here;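 further: phosphodiesterase inhibitor Ro 20-1724 added with compounds to block cAMP breakdown; potency means the concentration at half of the fitted maximal effect; nearly all actives have a fitted effect of over 60% in size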
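Cells in DMEM/10% FBS with G418 were pretreated with compounds in DMSO plus […] (300 uM stock) for 30 min at 37C. cAMP was measured by HTRF (cAMP-d2 plus anti-cAMP antibody-K) after 30 min at room temperature.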
RXFP1 ag – activates the human relaxin receptor RXFP1; Potency, µM (doses to about 57.5 µM), for the others: top-dose activation, most hits filed as activators; 370,000 tested, 0.3% active; HEK293T-RXFP1 cAMP TR-FRET, 30 min; response scale: percent of porcine relaxin response, buffer zero; further: potency means the concentration at half of the fitted maximal effect; on the % scale 0 is the no-effect control and ±100 the full control effect; nearly all actives have a fitted effect of over 60% in size
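HEK293 cells stably expressing RXFP1, treated 30 min at 37C with compounds plus PDE4 inhibitor Ro 20174; cAMP measured by HTRF TR-FRET. Normalized to buffer and 29 nM porcine relaxin; EC50 by Hill fit.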
gsp antagonist – gsp mutant antagonism | Potency, µM (top dose mostly 76.9 µM), inactives show at the highest dose activity change, negative = inhibition, most hits filed as inhibitors | gsp-mutant cells, cAMP HTRF, 30 min | 340,000 tested, 0.4% active; calls by dose curve; cell line not stated here;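 further: intracellular cAMP measured with PDE inhibitor Ro 20-1724 present during compound exposure; potency means the concentration at half of the fitted maximal effect; on the % scale 0 is the no-effect control and ±100 the full control effect; nearly all actives have a fitted effect of over 65% in size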
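Measurement of cellular cAMP by homogeneous time-resolved fluorescence following a 30 min compound exposure at 37C. The PDE inhibitor […] was present throughout; the assay buffer was DPBS with 0.05% BSA and 0.005% Tween 20.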
Starred values were filed as active, the others as inactive; ? = inconclusive; nt = not tested or not shown; [ ] = dose if it differs, or a comment. Shown are actives, neighbours in structure and some others; about 1.2% of the full set was active somewhere. Unless noted, the call rests on the fitted dose curve; in most records, active means well fitted curve in the direction sought with a large enough effect; inconclusive means small, poorly fitted or top-dose-only effect, or another doubt; inactive means no such curve, though single readings can be large; an effect the other way counts as inactive or inconclusive.

SMILES	Mm-Cpn inhibitor	CCT modulator	RXFP1 antagonist	gsp agonist	RXFP1 ag	gsp antagonist
CC(C)(C)c1ccc(C(=O)NC(=O)COC(=O)CCS(=O)(=O)c2ccccc2)cc1	-2.3%	-67.9*	4.0	-10.0%	0.2%	1.9%
O=C(c1cncc(Br)c1)N1CCN(c2ccc(N3CCOCC3)nn2)CC1	-1.0%	-37.4*	nt	-7.9%	0.1%	0.7%
COc1ccc(C(=O)O)cc1NC(=S)NC(=O)C(c1ccccc1)c1ccccc1	2.0%	0.8	-116.2*	-27.5%	3.3%	5.8%
O=[N+]([O-])c1ccc(O)c(Nc2ncnc3ccccc23)c1	0.7%	-1.0	0.4	?	3.7%	-6.2%
COc1cccc(C(=O)/C=C/Nc2cc(C)ccc2O)c1	-1.1%	1.1	-78.4*	?	3.4%	?
COc1ccc(CC(=O)Nc2c(C(=O)N3CCN(c4ncccn4)CC3)oc3ccccc23)cc1	-4.9%	-68.4*	3.6	13.6%	1.2%	-17.4%
O=C(O)c1cc(-c2ccc(C(F)(F)F)cc2)nc2n[nH]c(-c3ccccc3)c12	nt	nt	-18.5	nt	-0.5%	nt
CCCCN(C)CCCNC(=O)C1CCN(c2nc3ccc(CC)cc3s2)CC1	nt	nt	-32.7	nt	0.0%	nt
CC(C)CCNC(=O)c1cn(CC(C)C)c(=O)c2c1c1ccccc1n2C	0.1%	-41.1*	6.5	-1.9%	1.4%	9.5%
CCOC(=O)/C=C/C(=O)Nc1ccc(Oc2ccccc2)cc1	-1.5%	-4.6	-64.0*	-15.3%[15.4 µM]	2.6%	-1.0%
CCCCCC(=O)Nc1ccc(C(=O)CN2C(=O)NC3(CCCCCC3)C2=O)cc1	-2.2%	1.2	-89.8*	16.3%[15.4 µM]	0.2%	7.5%
CCC(=O)N1CCc2cc(S(=O)(=O)CCC(=O)NCc3ccccc3OC)ccc21	?	-56.9*	?	11.2%	-0.1%	6.4%
CCc1ccc2oc(C(=O)NCc3ccc(S(N)(=O)=O)cc3)c(C)c2c1	-11.7%	1.0	-120.0*	17.7%	17.4%	-1.0%
O=C(CSc1ccc(Cl)cc1)N1CCC(c2nc3ccccc3s2)CC1	0.9%	-4.5	-10.6	-17.6%	-2.9%	31.6µM*
CC(C)(C)OC(=O)CC12CCCCC1NC(=O)O2 (stereo not given)	0.2%	-49.2*	nt	-13.5%	0.3%	10.7%
COc1ccc(CCNC(=O)CCCn2nc(C)n3ccnc3c2=O)cc1OC	0.2%	0.9	-4.2	?	?	18.0%
CC1=NN(C(N)=S)C(=O)C1N=Nc1c(C)cc(C)cc1C (stereo not given)	-0.2%	-0.2	-1.4	-39.5%	-0.4%	2.6%
COc1ccc(S(=O)(=O)N2N=C(c3cccc(NS(C)(=O)=O)c3)CC2c2ccco2)cc1 (stereo not given)	-1.6%	-68.9*	?	4.4%	-0.3%	-2.8%
CN(C)S(=O)(=O)Oc1cccc(C(=O)Nc2ccc(Cl)c(Cl)c2)c1	0.2%	0.3	-6.3	3.9%	0.0%	?
CCc1ccccc1NC(=O)Cn1nnc(-c2nc(-c3ccc(C)cc3)no2)c1N	nt	nt	5.7	nt	0.3%	nt
CCc1noc(C)c1C(=O)Nc1nc(-c2ccc(OC)c(OC)c2)cs1	-25.0%	-1.7	-22.2	?	1.8%	-33.5%
CC(C)Cc1nnc(NC(=O)c2cccc(S(=O)(=O)N3CCN(C)CC3)c2)s1	-1.5%	-1.3	-12.6	?	0.2%	1.5%
Cc1ccc(C)c(NC(=O)Cn2cc(S(=O)(=O)Cc3cccc(Cl)c3)c3ccccc32)c1	nt	nt	-11.8	nt	-1.0%	nt
NS(=O)(=O)c1cc2c(cc1Cl)CN(C1CCCCC1)C2=O	nt	nt	-14.6	nt	nt	nt
O=C(O)CC1S/C(=N/N=C2CCCCC2)N(c2ccccc2)C1=O (stereo not given)	2.0%	1.1	nt	5.8%	-6.0%	9.6%
OCCN(CCO)c1ccc(C(c2ccccc2Cl)c2ccc(N(CCO)CCO)cc2Cl)c(Cl)c1	2.6%	-3.6	-60.5*	-24.1%	0.8%	?
CCC1=Nc2cc(C(=O)NCCCN3CCN(C)CC3)ccc2Sc2ccccc21	-0.3%	1.5	7.7	21.8%	-1.0%	-1.9%
